Results published in the supplement of paper PMC9262897, “Low-cost anti-mycobacterial drug discovery using engineered E. coli” (Nature Communications, 2022).
Structures can show the parent of a compound that is named as a salt. ± gives the standard deviation of the averaged measurements.

Test system: E. coli TESEC Alr+ wild-type control
Test: growth (OD600 after 10 h); higher = more growth (less inhibition)
Details: compound 0.1 mM; raw OD600 reference: median of DMSO wells 0.241, cell-free background 0.041
Experimental: (§1)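 TESEC Mtb Alr E. coli, or the Alr+ wild-type control, in 384-well plates with Prestwick library compounds at 0.1 mM and 1% DMSO, across arabinose induction levels of 1E3 to 1E7 nM. Growth is read as OD600 after 10 h at 37 °C in triplicate biological replicates.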

Compound | growth
CCN1CCCC1CNC(=O)c1cc(S(N)(=O)=O)ccc1OC (stereo not drawn) [Sulpiride] | 0.2503 ± 0.0019
COc1ncnc(NS(=O)(=O)c2ccc(N)cc2)c1OC [Sulfadoxine] | 0.2282 ± 0.0012
C[C@@H]1C[C@H]2[C@@H]3C[C@H](F)C4=CC(=O)C=C[C@]4(C)[C@@]3(Cl)[C@@H](O)C[C@]2(C)[C@H]1C(=O)COC(=O)C(C)(C)C [Clocortolone pivalate] | 0.24 ± 0.0038

Test system: E. coli TESEC Mtb Alr
Test: as above
Details: arabinose 1000 nM; compound 0.1 mM; raw OD600 reference: median of DMSO wells 0.294, cell-free background 0.041
Experimental: as §1

Compound | growth
O=C1OC(CN2CCOCC2)CN1/N=C/c1ccc([N+](=O)[O-])o1 (stereo not drawn) [Furaltadone hydrochloride] | 0.0421 ± 0.002
CN(C)CCCN1c2ccccc2CCc2ccccc21 [Imipramine hydrochloride] | 0.242 ± 0.018
CCOC(=O)O[C@]1(C(=O)OCCl)CC[C@H]2[C@@H]3CCC4=CC(=O)C=C[C@]4(C)[C@H]3[C@@H](O)C[C@@]21C [Loteprednol etabonate] | 0.167 ± 0.02
CCCNC(C)C(=O)Nc1ccccc1C (stereo not drawn) [Prilocaine hydrochloride] | 0.275 ± 0.011
NS(=O)(=O)c1cc2c(cc1Cl)NCNS2(=O)=O [Hydrochlorothiazide] | 0.282 ± 0.019
Cc1cc2c(s1)Nc1ccccc1N=C2N1CCN(C)CC1 [Olanzapine] | 0.286 ± 0.014
Nc1ccc(C(=O)O)c(O)c1 [4-aminosalicylic acid] | 0.305 ± 0.011
CC(=O)Oc1ccc(C(c2ccc(OC(C)=O)cc2)c2ccccn2)cc1 [Bisacodyl] | 0.245 ± 0.018
CN(Cc1cnc2nc(N)nc(N)c2n1)c1ccc(C(=O)N[C@@H](CCC(=O)O)C(=O)O)cc1 (racemic) [Amethopterin (R,S)] | 0.273 ± 0.0079
CC(C(=O)O)c1ccc(C(=O)c2ccccc2)s1 (stereo not drawn) [Tiaprofenic acid] | 0.253 ± 0.021
Nc1c2ccccc2nc2ccccc12 [Aminacrine] | 0.0397 ± 0.00091
CCCC(CCC)C(=O)O [Valproic acid] | 0.293 ± 0.0086
Cc1[nH]cnc1CN1CCc2c(c3ccccc3n2C)C1=O [Alosetron hydrochloride] | 0.26 ± 0.0044
CN(C)c1nc(N(C)C)nc(N(C)C)n1 [Altretamine] | 0.315 ± 0.018
Cc1nnc(NS(=O)(=O)c2ccc(N)cc2)s1 [Sulfamethizole] | 0.288 ± 0.011
CCC1=C(C)CN(C(=O)NCCc2ccc(S(=O)(=O)NC(=O)N[C@H]3CC[C@H](C)CC3)cc2)C1=O [Glimepiride] | 0.299 ± 0.011
CC1CC(OC(=O)c2ccccc2O)CC(C)(C)C1 (stereo not drawn) [Homosalate] | 0.3 ± 0.005
CCCN(CCC)C(=O)C(CCC(=O)O)NC(=O)c1ccccc1 (stereo not drawn) [Proglumide] | 0.282 ± 0.036
NCCc1ccc(O)c(O)c1 [Dopamine hydrochloride] | 0.27 ± 0.012
OCCN1CCN(CCCN2c3ccccc3Sc3ccc(Cl)cc32)CC1 [Perphenazine] | 0.0411 ± 0.00082

Compound | growth
CCN(CC)CCOC(=O)C1(C2CCCCC2)CCCCC1 [Dicyclomine hydrochloride] | 0.115 ± 0.063
Cc1cc(-c2ccccc2)nnc1NCCN1CCOCC1 [Minaprine dihydrochloride] | 0.288 ± 0.011
CCC1(C)CC(=O)NC1=O (stereo not drawn) [Ethosuximide] | 0.287 ± 0.014
COc1nc(C)nc(Cl)c1NC1=NCCN1 [Moxonidine] | 0.298 ± 0.014
COC(=O)Nc1nc2cc(C(=O)c3cccs3)ccc2[nH]1 [Nocodazole] | 0.292 ± 0.018
CCN(CC)C(=O)/C(C#N)=C/c1cc(O)c(O)c([N+](=O)[O-])c1 [Entacapone] | 0.0552 ± 0.0036
CCN(CC)CCOC(=O)C(c1ccccc1)C1CCCCC1 (stereo not drawn) [Drofenine hydrochloride] | 0.203 ± 0.017
Cc1c(Cl)cccc1Nc1ncccc1C(=O)O [Clonixin Lysinate] | 0.207 ± 0.0063
Cn1cnc2c1c(=O)[nH]c(=O)n2C [Theobromine] | 0.313 ± 0.018
COc1cc(N)c(Cl)cc1C(=O)NC1CCN(Cc2ccccc2)CC1 [Clebopride maleate] | 0.263 ± 0.0076
CCN1CCN(c2cc3c(cc2F)c(=O)c(C(=O)O)cn3C2CC2)CC1 [Enrofloxacin] | 0.0446 ± 0.0089
Nc1ccn([C@H]2CC[C@@H](CO)O2)c(=O)n1 [Zalcitabine] | 0.2977 ± 0.0013
COCCOC(=O)C1=C(C)NC(C)=C(C(=O)OC(C)C)C1c1cccc([N+](=O)[O-])c1 (stereo not drawn) [Nimodipine] | 0.176 ± 0.062
C[C@H]1O[C@@H](O[C@H]2[C@@H](O)C[C@H](O[C@H]3[C@@H](O)C[C@H](O[C@H]4CC[C@@]5(C)[C@H](CC[C@@H]6[C@@H]5C[C@@H](O)[C@]5(C)[C@@H](C7=CC(=O)OC7)CC[C@]65O)C4)O[C@@H]3C)O[C@@H]2C)C[C@H](O)[C@@H]1O [Digoxin] | 0.282 ± 0.01
COc1cccc2c1C(=O)c1c(O)c3c(c(O)c1C2=O)C[C@@](O)(C(C)=O)C[C@@H]3O[C@H]1C[C@H](N)[C@H](O)[C@H](C)O1 [Daunorubicin hydrochloride] | 0.0442 ± 0.0008
O=C(CCNNC(=O)c1ccncc1)NCc1ccccc1 [Nialamide] | 0.28 ± 0.01
CC(=O)S[C@@H]1CC2=CC(=O)CC[C@]2(C)[C@H]2CC[C@@]3(C)[C@@H](CC[C@@]34CCC(=O)O4)[C@H]12 [Spironolactone] | 0.0986 ± 0.051
CCN1CCCC1CNC(=O)c1cc(S(N)(=O)=O)ccc1OC (stereo not drawn) [Sulpiride] | 0.291 ± 0.012
COc1ncnc(NS(=O)(=O)c2ccc(N)cc2)c1OC [Sulfadoxine] | 0.28 ± 0.0075
C[C@@H]1C[C@H]2[C@@H]3C[C@H](F)C4=CC(=O)C=C[C@]4(C)[C@@]3(Cl)[C@@H](O)C[C@]2(C)[C@H]1C(=O)COC(=O)C(C)(C)C [Clocortolone pivalate] | 0.307 ± 0.0044
